{
  "source": "the antibiotic and cytotoxicity screens of Wong et al. (2023)",
  "note": "Among all 39,000 compounds or so, about 1,500 (3.8%) were called active. This excerpt belongs to a sample that is enriched for actives.",
  "data": [
    {"tested_on": "HSkMC (human skeletal muscle cells)", "test": "cytotoxicity call (relative viability < 0.9)", "conditions": "10 µM", "values": [
      {"compound": "CC(=O)N[C@@H](Cc1ccccc1)C(=O)O", "cytotoxicity call": "inactive"},
      {"compound": "C[C@H]1CN([C@@H](C)CO)C(=O)c2cc(NS(=O)(=O)c3ccccc3)ccc2O[C@H]1CN(C)Cc1ccc(Oc2ccccc2)cc1", "cytotoxicity call": "inactive"},
      {"compound": "Cc1noc(C)c1NC(=O)Nc1ccc2c(c1)C(=O)N([C@@H](C)CO)C[C@@H](C)[C@@H](CN(C)CC1CCCCC1)OCCCC[C@H](C)O2", "cytotoxicity call": "inactive"},
      {"compound": "Cc1noc(C)c1NC(=O)N(C)C[C@@H]1OCCCC[C@@H](C)Oc2ccc(NC(=O)CCCCCC(=O)Nc3ccccc3N)cc2C(=O)N([C@H](C)CO)C[C@@H]1C", "cytotoxicity call": "inactive"},
      {"compound": "CCOC(=O)C1=C(C)NC(C)=C(C(=O)OC)C1c1cccc([N+](=O)[O-])c1", "note": "(centres undefined)", "cytotoxicity call": "inactive"},
      {"compound": "C[C@@H]1CCCCO[C@H](CN(C)Cc2ccccc2)[C@H](C)CN([C@H](C)CO)C(=O)c2cc(NC(=O)Nc3ccc(C(F)(F)F)cc3)ccc2O1", "cytotoxicity call": "active"},
      {"compound": "C[C@H](CO)N1C[C@H](C)[C@H](CN(C)Cc2ccc(C(=O)Nc3ccccc3N)cc2)OCCCC[C@H](C)Oc2ccc(NC(=O)C3CCCCC3)cc2C1=O", "cytotoxicity call": "inactive"},
      {"compound": "COc1ccc(S(=O)(=O)N(C)C[C@@H]2Oc3c(NC(=O)Nc4cccc5ccccc45)cccc3C(=O)N([C@@H](C)CO)C[C@H]2C)c(OC)c1", "cytotoxicity call": "active"},
      {"compound": "COC(=O)c1cc(S(C)(=O)=O)ccc1OC", "cytotoxicity call": "inactive"},
      {"compound": "Cc1ccc(S(=O)(=O)Nc2ccc3c(c2)C(=O)N([C@@H](C)CO)C[C@H](C)[C@@H](CN(C)C(=O)NC2CCCCC2)OCCCC[C@H](C)O3)cc1", "cytotoxicity call": "inactive"},
      {"compound": "C[C@@H]1CCCCO[C@H](CN(C)C(=O)C2CCCCC2)[C@@H](C)CN([C@H](C)CO)C(=O)c2cc(NC(=O)Cc3ccccc3)ccc2O1", "cytotoxicity call": "inactive"},
      {"compound": "O=C(C[C@H]1C[C@H]2c3cc(NC(=O)Nc4ccccc4F)ccc3O[C@H]2[C@H](CO)O1)NCc1ccc(Oc2ccccc2)cc1", "cytotoxicity call": "inactive"},
      {"compound": "CC(=O)Nc1ccc(S(=O)(=O)CCO)cc1", "cytotoxicity call": "inactive"},
      {"compound": "O=C(NC1CC1)[C@@H]1c2ccccc2C(=O)N(Cc2cc(C(F)(F)F)cc(C(F)(F)F)c2)[C@H]1c1ccc(CO)cc1", "cytotoxicity call": "inactive"},
      {"compound": "Cc1ccc(S(=O)(=O)Nc2ccc3c(c2)C(=O)N([C@H](C)CO)C[C@@H](C)[C@@H](CN(C)C(=O)Nc2cccc4ccccc24)O3)cc1", "cytotoxicity call": "inactive"},
      {"compound": "Cc1noc(C)c1NC(=O)Nc1cccc2c1O[C@@H](CN(C)C(=O)Nc1cccc3ccccc13)[C@@H](C)CN([C@H](C)CO)C2=O", "cytotoxicity call": "inactive"},
      {"compound": "Cc1ccc(S(=O)(=O)Nc2ccc3c(c2)CC(=O)N([C@H](C)CO)C[C@H](C)[C@H](CN(C)Cc2ccc(Oc4ccccc4)cc2)O3)cc1", "cytotoxicity call": "inactive"},
      {"compound": "C[C@H](CO)N1C[C@H](C)[C@@H](CN(C)Cc2ccc(Cl)c(Cl)c2)Oc2c(NC(=O)Nc3ccc(C(F)(F)F)cc3)cccc2C1=O", "cytotoxicity call": "active"},
      {"compound": "COc1ccc(NC(=O)Nc2ccc3c(c2)CC(=O)N([C@H](C)CO)C[C@H](C)[C@H](CN(C)Cc2ccc(-c4ccccc4)cc2)O3)cc1", "cytotoxicity call": "inactive"},
      {"compound": "Nc1ncnc2c1ncn2[C@H]1O[C@@H](CO)[C@H](O)[C@@H]1O", "cytotoxicity call": "inactive"},
      {"compound": "COc1ccc(S(=O)(=O)Nc2ccc3c(c2)CC(=O)N([C@@H](C)CO)C[C@H](C)[C@H](CN(C)S(=O)(=O)c2ccc(F)cc2)O3)cc1", "cytotoxicity call": "inactive"},
      {"compound": "C[C@@H]1CCCCO[C@@H](CN(C)C(=O)Nc2ccccc2)[C@H](C)CN([C@@H](C)CO)C(=O)c2cc(NC(=O)Nc3cccc4ccccc34)ccc2O1", "cytotoxicity call": "inactive"},
      {"compound": "COc1ccc(NC(=O)Nc2ccc3c(c2)C(=O)N([C@H](C)CO)C[C@H](C)[C@H](CN(C)Cc2ccc(Oc4ccccc4)cc2)O3)cc1", "cytotoxicity call": "active"},
      {"compound": "C[C@H](CO)N1C[C@H](C)[C@H](CN(C)Cc2ccc(Cl)c(Cl)c2)OCCCC[C@H](C)Oc2ccc(NS(=O)(=O)c3ccc(F)cc3)cc2C1=O", "cytotoxicity call": "active"},
      {"compound": "C[C@@H]1CN([C@@H](C)CO)C(=O)c2c(c3ccccc3n2C)-c2ccccc2CO[C@@H]1CN(C)Cc1ccccc1C(F)(F)F", "cytotoxicity call": "active"},
      {"compound": "C[C@H](CO)N1C[C@H](C)[C@H](CN(C)C(=O)Nc2ccc(F)cc2)OCCCC[C@H](C)Oc2ccc(NC(=O)Nc3ccc4c(c3)OCO4)cc2C1=O", "cytotoxicity call": "inactive"},
      {"compound": "COc1ccc(NC(=O)Nc2ccc3c(c2)CC(=O)N([C@@H](C)CO)C[C@H](C)[C@H](CN(C)Cc2ccc(-c4ccccc4)cc2)O3)cc1", "cytotoxicity call": "inactive"},
      {"compound": "CN(C)Cc1cn(CC[C@H]2CC[C@@H](NC(=O)Cc3cccnc3)[C@H](CO)O2)nn1", "cytotoxicity call": "inactive"},
      {"compound": "COC(=O)[C@H](Cc1ccccc1)N1CC2=CCCC=C[C@H]2[C@@H]1[C@@H](O)CCn1cc(CCC(=O)NO)nn1", "cytotoxicity call": "inactive"},
      {"compound": "C[C@@H]1CN([C@H](C)CO)C(=O)c2cccc(NC(=O)Nc3ccc(C(F)(F)F)cc3)c2O[C@@H]1CN(C)Cc1ccc(Oc2ccccc2)cc1", "cytotoxicity call": "active"},
      {"compound": "COCC#Cc1cnc2c(c1)C(=O)N([C@@H](C)CO)C[C@@H](C)[C@@H](CN(C)S(=O)(=O)c1ccccc1)O2", "cytotoxicity call": "inactive"},
      {"compound": "C[C@@H]1CCCCO[C@@H](CN(C)CC2CCCCC2)[C@H](C)CN([C@H](C)CO)C(=O)c2cc(NC(=O)CCC(F)(F)F)ccc2O1", "cytotoxicity call": "inactive"},
      {"compound": "COc1ccc([Si](C)(C)[C@H]2[C@H](CC(=O)N(CCO)Cc3ccccc3)O[C@@]3(C(=O)N(Cc4cccc(N5CCCCC5=O)c4)c4ccccc43)[C@@H]2C)cc1", "cytotoxicity call": "inactive"},
      {"compound": "CN(C)CC(=O)OCC(O)C(O)C(O)C(O)C(=O)[O-].[Na+]", "note": "(centres undefined)", "cytotoxicity call": "inactive"},
      {"compound": "C[C@@H]1CCCCO[C@@H](CN(C)C(=O)C2CCCCC2)[C@@H](C)CN([C@@H](C)CO)C(=O)c2cc(NC(=O)C3CCCCC3)ccc2O1", "cytotoxicity call": "inactive"},
      {"compound": "C[C@H](CO)N1C[C@H](C)[C@H](CN(C)Cc2ccc(Cl)c(Cl)c2)Oc2ccc(NS(=O)(=O)c3ccc(Cl)cc3)cc2CC1=O", "cytotoxicity call": "active"},
      {"compound": "C[C@@H]1CN([C@H](C)CO)C(=O)c2cccc(NC(=O)Nc3ccc(C(F)(F)F)cc3)c2O[C@@H]1CN(C)S(=O)(=O)c1ccc(Cl)cc1", "cytotoxicity call": "inactive"},
      {"compound": "Cc1noc(C)c1S(=O)(=O)N(C)C[C@H]1OCCCC[C@@H](C)Oc2ccc(NS(C)(=O)=O)cc2C(=O)N([C@@H](C)CO)C[C@@H]1C", "cytotoxicity call": "inactive"},
      {"compound": "C[C@@H]1CN([C@@H](C)CO)S(=O)(=O)c2ccc(Br)cc2O[C@@H]1CN(C)C(=O)c1cnccn1", "cytotoxicity call": "inactive"},
      {"compound": "C[C@@H]1O[C@@H](O[C@@H]2[C@@H](O)[C@@H](O[C@@H]3O[C@@H](CO)[C@H](O)[C@H]3O)[C@H](OC(=O)[C@]34CCC(C)(C)C[C@H]3C3=CC[C@H]5[C@@]6(C)C[C@H](O)[C@H](O[C@@H]7O[C@@H](C)[C@H](O)[C@@H](O[C@@H]8OC[C@@H](O)[C@H](O)[C@H]8O[C@@H]8O[C@H](CO)[C@@H](O)[C@H](O)[C@H]8O)[C@H]7O)[C@@](C)(CO)[C@@H]6CC[C@@]5(C)[C@]3(C)C[C@H]4O)O[C@H]2C)[C@H](O)[C@H](O)[C@H]1O", "cytotoxicity call": "inactive"},
      {"compound": "N/C(=N/O)c1cnc2n(c1=O)CCS2", "cytotoxicity call": "inactive"},
      {"compound": "C[C@@H](O)C#Cc1ccc2c(c1)O[C@H](CN(C)C(=O)C1CCCCC1)[C@@H](C)CN([C@@H](C)CO)S2(=O)=O", "cytotoxicity call": "inactive"},
      {"compound": "C[C@@H]1CCCCO[C@H](CN(C)C(=O)Nc2ccc3c(c2)OCO3)[C@H](C)CN([C@H](C)CO)C(=O)c2cc(NC(=O)c3ccccc3)ccc2O1", "cytotoxicity call": "inactive"},
      {"compound": "C[C@@H]1CN([C@H](C)CO)C(=O)c2cccc(NC(=O)Nc3ccc(C(F)(F)F)cc3)c2O[C@@H]1CN(C)C(=O)Nc1ccccc1", "cytotoxicity call": "active"},
      {"compound": "C[C@@H]1CN([C@@H](C)CO)C(=O)c2cc(NC(=O)Nc3ccc(C(F)(F)F)cc3)ccc2O[C@@H]1CN(C)C(=O)Nc1ccc(C(F)(F)F)cc1", "cytotoxicity call": "inactive"},
      {"compound": "C[C@@H]1CN([C@H](C)CO)C(=O)Cc2cc(NC(=O)Nc3ccccc3)ccc2O[C@@H]1CN(C)C(=O)Nc1cccc2ccccc12", "cytotoxicity call": "inactive"},
      {"compound": "C[C@H](CO)N1C[C@H](C)[C@@H](CN(C)Cc2ccc(-c3ccccc3)cc2)Oc2ccc(NS(=O)(=O)c3cccs3)cc2CC1=O", "cytotoxicity call": "inactive"},
      {"compound": "C[C@H]1CC=CC[C@H](c2ccc3c(c2)OCO3)NC(=O)[C@@H](Cc2ccccc2)N(C)C(=O)c2ccccc2O1", "cytotoxicity call": "active"},
      {"compound": "CO[C@@H]1CN(C)C(=O)c2ccc(NC(=O)C3CC3)cc2OC[C@H](C)N(C(=O)CN2CCOCC2)C[C@@H]1C", "cytotoxicity call": "inactive"},
      {"compound": "O=C1CN(S(=O)(=O)Cc2ccccc2)C[C@@H]2[C@H](c3ccc(C#Cc4ccc(F)cc4)cc3)[C@H](CO)N12", "cytotoxicity call": "active"},
      {"compound": "O=C(C[C@@H]1CC[C@@H]2[C@H](COC[C@@H](O)CN2C(=O)c2ccc3c(c2)OCO3)O1)NCCN1CCCC1", "cytotoxicity call": "inactive"},
      {"compound": "COc1ccc(S(=O)(=O)Nc2ccc3c(c2)CC(=O)N([C@@H](C)CO)C[C@H](C)[C@H](CN(C)Cc2ccc(-c4ccccc4)cc2)O3)cc1", "cytotoxicity call": "active"},
      {"compound": "CC(C)c1ccccc1Cc1cc(C(=O)Nc2ccc(S(=O)(=O)c3ccccc3C(C)(C)C)cc2)c(O)c(O)c1O", "cytotoxicity call": "active"},
      {"compound": "C[C@H](CO)N1C[C@H](C)[C@@H](CN(C)Cc2ccc(-c3ccccc3)cc2)Oc2ccc(NS(=O)(=O)c3ccc(Cl)cc3)cc2CC1=O", "cytotoxicity call": "inactive"},
      {"compound": "O=C(C[C@H]1CC[C@@H]2[C@H](COC[C@@H](O)CN2S(=O)(=O)c2cccc(F)c2)O1)NCCCN1CCOCC1", "cytotoxicity call": "inactive"},
      {"compound": "O=C1NCc2ccccc21", "cytotoxicity call": "inactive"},
      {"compound": "O=C(C[C@@H]1C[C@H]2c3cc(NC(=O)C4CCOCC4)ccc3O[C@H]2[C@@H](CO)O1)NCc1cc(F)ccc1F", "cytotoxicity call": "inactive"},
      {"compound": "C[C@H]1CN([C@@H](C)CO)C(=O)Cc2cc(NS(=O)(=O)c3ccc(Cl)cc3)ccc2O[C@H]1CN(C)Cc1ccc(Cl)c(Cl)c1", "cytotoxicity call": "active"},
      {"compound": "NCC1OC(OC2C(CO)OC(OC3C(O)C(N)CC(N)C3OC3OC(CN)C(O)C(O)C3N)C2O)C(N)C(O)C1O.O=S(=O)(O)O.O=S(=O)(O)O.O=S(=O)(O)O", "note": "(centres undefined)", "cytotoxicity call": "inactive"},
      {"compound": "C[C@@H]1CCCCO[C@@H](CN(C)Cc2ccncc2)[C@H](C)CN([C@H](C)CO)C(=O)c2cc(NC(=O)Nc3ccc(C(F)(F)F)cc3)ccc2O1", "cytotoxicity call": "inactive"},
      {"compound": "C[C@H]1CN([C@@H](C)CO)C(=O)c2ccccc2-c2ccccc2CO[C@H]1CN(C)Cc1ccc(C(F)(F)F)cc1", "cytotoxicity call": "inactive"},
      {"compound": "CO[C@@H]1CN(C)C(=O)c2cc(NC(=O)c3ccccc3)ccc2OC[C@H](C)N(C(=O)CN(C)C)C[C@@H]1C", "cytotoxicity call": "inactive"},
      {"compound": "COc1ccc(NC(=O)Nc2ccc3c(c2)C(=O)N([C@H](C)CO)C[C@@H](C)[C@@H](CN(C)Cc2ccc(C(F)(F)F)cc2)O3)cc1", "cytotoxicity call": "inactive"},
      {"compound": "C[C@H]1CN([C@@H](C)CO)C(=O)c2cc(NC(=O)Nc3ccccc3)ccc2O[C@H]1CN(C)Cc1ccc(C(F)(F)F)cc1", "cytotoxicity call": "inactive"},
      {"compound": "O=C(c1cccnc1)N1C[C@H]2[C@@H](c3ccccc31)[C@@H](CO)N2C(=O)CN1CCOCC1", "cytotoxicity call": "inactive"},
      {"compound": "C[C@H]1CN([C@@H](C)CO)C(=O)c2cccc(NS(C)(=O)=O)c2O[C@@H]1CN(C)S(=O)(=O)c1ccccc1", "cytotoxicity call": "inactive"},
      {"compound": "C[C@H](CO)N1C[C@H](C)[C@@H](CN(C)Cc2ccc(Cl)c(Cl)c2)Oc2ccc(NS(=O)(=O)c3ccccc3)cc2C1=O", "cytotoxicity call": "inactive"},
      {"compound": "C[C@H]1CN([C@@H](C)CO)C(=O)Cc2cc(NC(=O)Nc3ccc(C(F)(F)F)cc3)ccc2O[C@H]1CN(C)Cc1ccc(Cl)c(Cl)c1", "cytotoxicity call": "active"},
      {"compound": "Cc1noc(C)c1NC(=O)Nc1ccc2c(c1)C(=O)N([C@@H](C)CO)C[C@@H](C)[C@@H](CN(C)Cc1ccc(Oc3ccccc3)cc1)O2", "cytotoxicity call": "inactive"}
    ]}
  ]
}
